Assay results from PubChem BioAssay AID1159580 (chemical genetic matrix, 2015).
“And” between values parts separate entries of the source, which are not always exact repeats. Equal entries are not always repeated. The campaign covered roughly 5,500 compounds. About 2,000 (36%) were called active. Another 18% or so got no clear call; they are omitted. No stated cut-off is given here; in the data, active means normalized growth mostly below about 0.91 (no sharp cut-off); inconclusive means no clear call, values can overlap the other calls; inactive means mostly above about 0.92. This is one part of the list.

Experiment: chemical genetic growth profiling, strain panel (AID 1159580);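 further: tested at 20 µM; growth read once vehicle control cultures reached saturation at 30 °C; 1 = growth at the plate median or of vehicle wells; lower values mean less growth of the strain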
Conditions: growth OD

Measured: normalized growth

CCN(CC)CCOC(=O)C(c1ccccc1)C1CCCCC1 (configuration not stated)
inactive: S. cerevisiae deletion strains, locus YAL013W, strain DEP1, active compounds read low 1 | S. cerevisiae deletion strains, locus YBR021W, strain FUR4, active compounds read low 1 | S. cerevisiae deletion strains, locus YBR229C, strain ROT2, active compounds read low 1 | S. cerevisiae deletion strains, locus YCL029C, strain bik1, active compounds read low 0.958 | S. cerevisiae deletion strains, locus YDL035C, strain GPR1, active compounds read low 0.999 | S. cerevisiae deletion strains, locus YDL074C, strain BRE1, active compounds read low 0.948 | S. cerevisiae deletion strains, locus YDL101C, strain DUN1, active compounds read low 0.983 | S. cerevisiae deletion strains, locus YDL134C, strain PPH21, active compounds read low 1.01 | S. cerevisiae deletion strains, locus YDL185W, strain tfp1, active compounds read low 0.946 | S. cerevisiae deletion strains, locus YDL192W, strain arf1, active compounds read low 0.971 | S. cerevisiae deletion strains, locus YDR101C, strain arx1, active compounds read low 0.964 | S. cerevisiae deletion strains, locus YDR150W, strain NUM1, active compounds read low 0.989 | S. cerevisiae deletion strains, locus YDR162C, strain NBP2, active compounds read low 0.99 | S. cerevisiae deletion strains, locus YDR318W, strain mcm21, active compounds read low 0.97 | S. cerevisiae deletion strains, locus YDR388W, active compounds read low 0.948 | S. cerevisiae deletion strains, locus YDR502C, strain sam2, active compounds read low 0.998 | S. cerevisiae deletion strains, locus YEL061C, strain CIN8, active compounds read low 0.999 | S. cerevisiae deletion strains, locus YER110C, active compounds read low 0.973 | S. cerevisiae deletion strains, locus YER155C, strain BEM2, active compounds read low 1 | S. cerevisiae deletion strains, locus YER167W, strain BCK2, active compounds read low 1.01 | S. cerevisiae deletion strains, locus YGL078C, strain dbp3, active compounds read low 0.99 | S. cerevisiae deletion strains, locus YGL086W, strain mad1, active compounds read low 1.02 | S. cerevisiae deletion strains, locus YGL248W, strain PDE1, active compounds read low 1.01 | S. cerevisiae deletion strains, locus YGR078C, strain PAC10, active compounds read low 0.966 | S. cerevisiae deletion strains, locus YGR135W, strain pre9, active compounds read low 0.968 | S. cerevisiae deletion strains, locus YGR229C, strain SMI1, active compounds read low 0.972 | S. cerevisiae deletion strains, locus YGR252W, strain gcn5, active compounds read low 1.11 | S. cerevisiae deletion strains, locus YHR030C, strain SLT2, active compounds read low 0.995 and 1.06 | S. cerevisiae deletion strains, locus YHR079C, strain IRE1 (second series), active compounds read low 0.964 | S. cerevisiae deletion strains, locus YHR079C, strain IRE1, active compounds read low 1.04 | S. cerevisiae deletion strains, locus YHR094C, strain hxt1, active compounds read low 0.975 | S. cerevisiae deletion strains, locus YHR129C, strain ARP1, active compounds read low 0.992 | S. cerevisiae deletion strains, locus YHR200W, strain rpn10, active compounds read low 0.975 | S. cerevisiae deletion strains, locus YIL066C, strain RNR3, active compounds read low 0.984 | S. cerevisiae deletion strains, locus YIL073C, strain SPO22, active compounds read low 0.958 | S. cerevisiae deletion strains, locus YIL125W, strain kgd1, active compounds read low 0.986 | S. cerevisiae deletion strains, locus YIR030C, strain dcg1, active compounds read low 0.981 | S. cerevisiae deletion strains, locus YJL095W, strain BCK1, active compounds read low 0.938 and 1.05 | S. cerevisiae deletion strains, locus YJL134W, strain LCB3, active compounds read low 0.998 | S. cerevisiae deletion strains, locus YJL168C, strain set2, active compounds read low 0.966 | S. cerevisiae deletion strains, locus YJL187C, strain SWE1 (second series), active compounds read low 0.969 | S. cerevisiae deletion strains, locus YJR043C, strain POL32, active compounds read low 0.991 | S. cerevisiae deletion strains, locus YJR066W, strain TOR1, active compounds read low 1 | S. cerevisiae deletion strains, locus YJR075W, strain HOC1, active compounds read low 0.954 | S. cerevisiae deletion strains, locus YKL009W, strain mrt4, active compounds read low 0.962 | S. cerevisiae deletion strains, locus YKL068W, active compounds read low 0.978 | S. cerevisiae deletion strains, locus YKL085W, strain MDH1 (second series), active compounds read low 0.97 | S. cerevisiae deletion strains, locus YKL085W, strain MDH1, active compounds read low 0.97 | S. cerevisiae deletion strains, locus YKL190W, strain CNB1, active compounds read low 0.989 | S. cerevisiae deletion strains, locus YKR001C, strain vps1, active compounds read low 0.999 | S. cerevisiae deletion strains, locus YLR039C, strain RIC1, active compounds read low 1.12 | S. cerevisiae deletion strains, locus YLR058C, strain SHM2, active compounds read low 1 | S. cerevisiae deletion strains, locus YLR102C, strain apc9, active compounds read low 0.983 | S. cerevisiae deletion strains, locus YLR113W, strain HOG1, active compounds read low 1.02 | S. cerevisiae deletion strains, locus YLR262C, strain YPT6, active compounds read low 1.12 | S. cerevisiae deletion strains, locus YLR268W, strain sec22, active compounds read low 0.906 | S. cerevisiae deletion strains, locus YLR330W, strain CHS5, active compounds read low 1 | S. cerevisiae deletion strains, locus YLR342W, strain FKS1 (second series), active compounds read low 1.02 | S. cerevisiae deletion strains, locus YLR371W, strain rom2, active compounds read low 0.962 | S. cerevisiae deletion strains, locus YLR418C, strain cdc73, active compounds read low 0.931 | S. cerevisiae deletion strains, locus YML016C, strain PPZ1, active compounds read low 1 | S. cerevisiae deletion strains, locus YML032C, strain rad52, active compounds read low 0.948 | S. cerevisiae deletion strains, locus YML124C, strain tub3, active compounds read low 0.977 | S. cerevisiae deletion strains, locus YMR078C, strain ctf18, active compounds read low 0.949 | S. cerevisiae deletion strains, locus YMR223W, strain ubp8, active compounds read low 1.01 | S. cerevisiae deletion strains, locus YMR263W, strain SAP30, active compounds read low 0.969 | S. cerevisiae deletion strains, locus YMR307W, strain GAS1, active compounds read low 1.23 | S. cerevisiae deletion strains, locus YNL067W, strain RPL9B, active compounds read low 0.965 | S. cerevisiae deletion strains, locus YNL128W, strain TEP1, active compounds read low 0.98 | S. cerevisiae deletion strains, locus YNL153C, strain GIM3, active compounds read low 0.973 | S. cerevisiae deletion strains, locus YNL183C, strain NPR1, active compounds read low 0.983 | S. cerevisiae deletion strains, locus YNL233W, strain BNI4, active compounds read low 0.99 | S. cerevisiae deletion strains, locus YNL250W, strain rad50, active compounds read low 0.992 | S. cerevisiae deletion strains, locus YNL271C, strain bni1, active compounds read low 0.974 | S. cerevisiae deletion strains, locus YNL298W, strain CLA4, active compounds read low 0.969 | S. cerevisiae deletion strains, locus YNL307C, strain MCK1, active compounds read low 0.978 | S. cerevisiae deletion strains, locus YNL322C, strain KRE1, active compounds read low 0.988 | S. cerevisiae deletion strains, locus YNR052C, strain pop2, active compounds read low 0.952 | S. cerevisiae deletion strains, locus YOL006C, strain TOP1, active compounds read low 0.94 | S. cerevisiae deletion strains, locus YOL012C, strain htz1 1.03 | S. cerevisiae deletion strains, locus YOL147C, strain pex11, active compounds read low 0.976 | S. cerevisiae deletion strains, locus YOR061W, strain CKA2, active compounds read low 0.993 | S. cerevisiae deletion strains, locus YOR069W, strain VPS5, active compounds read low 1 | S. cerevisiae deletion strains, locus YOR136W, strain idh2, active compounds read low 0.981 | S. cerevisiae deletion strains, locus YOR144C, strain elg1, active compounds read low 0.981 | S. cerevisiae deletion strains, locus YOR184W, strain ser1, active compounds read low 0.97 | S. cerevisiae deletion strains, locus YOR231W, strain MKK1, active compounds read low 1.04 | S. cerevisiae deletion strains, locus YOR316C, strain cot1, active compounds read low 0.955 | S. cerevisiae deletion strains, locus YPL055C, strain LGE1, active compounds read low 0.959 | S. cerevisiae deletion strains, locus YPL241C, strain CIN2, active compounds read low 1 | S. cerevisiae deletion strains, locus YPL256C, strain CLN2, active compounds read low 1.06 | S. cerevisiae deletion strains, locus YPR119W, strain clb2, active compounds read low 0.964 | S. cerevisiae deletion strains, locus YPR141C, strain kar3, active compounds read low 0.975 | S. cerevisiae deletion strains, locus YPR163C, strain tif3, active compounds read low 0.961 | S. cerevisiae deletion strains, locus YPR167C, strain met16, active compounds read low 0.96 | S. cerevisiae deletion strains, strain wtn01, active compounds read low 0.938 | S. cerevisiae strains, strain wild type, active compounds read low 0.995
